Laboratory results reported in PubChem BioAssay AID1159580 (chemical genetic matrix, 2015).
Where “and” joins values, the source holds several entries; their conditions need not be identical. Equal entries are not always repeated. The whole screen tested about 5,500 compounds, of which about 2,000 (36%) were called active. Not shown: some 18% with an inconclusive outcome. No stated cut-off is given here; in the data, active means normalized growth mostly below about 0.91 (no sharp cut-off); inconclusive means no clear call, values can overlap the other calls; inactive means mostly above about 0.92. Some of the results follow.

Experiment: chemical genetic growth profiling, strain panel (AID 1159580);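 further: tested at 20 µM; growth read once vehicle control cultures reached saturation at 30 °C; 1 = growth at the plate median or of vehicle wells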
Settings: S. cerevisiae deletion strains, growth OD

Measured: normalized growth

Nc1ccc(S(=O)(=O)Nc2ccnn2-c2ccccc2)cc1
inactive: locus YAL013W, strain DEP1, stronger effect = lower value 1.04 | locus YAL021C, strain ccr4, stronger effect = lower value 0.986 | locus YAL026C, strain drs2, stronger effect = lower value 0.977 | locus YAL030W, strain snc1, stronger effect = lower value 1.01 | locus YAL040C, strain CLN3, stronger effect = lower value 1.02 | locus YBL061C, strain skt5, stronger effect = lower value 1.01 | locus YBR009C, strain hhf1, stronger effect = lower value 1.01 | locus YBR021W, strain FUR4, stronger effect = lower value 0.994 | locus YBR023C, strain chs3, stronger effect = lower value 0.999 | locus YBR171W, strain sec66, stronger effect = lower value 0.993 | locus YBR229C, strain ROT2, stronger effect = lower value 1.01 | locus YBR231C, strain swc5, stronger effect = lower value 1.01 | locus YBR279W, strain paf1, stronger effect = lower value 0.996 | locus YCL011C, strain gbp2, stronger effect = lower value 0.982 | locus YCL016C, strain dcc1, stronger effect = lower value 0.999 | locus YCL029C, strain bik1, stronger effect = lower value 0.995 | locus YCL061C, strain MRC1 (second series), stronger effect = lower value 1.02 | locus YCL061C, strain MRC1, stronger effect = lower value 0.997 | locus YCL069W, strain vba3, stronger effect = lower value 0.991 | locus YCR088W, strain abp1, stronger effect = lower value 0.982 | locus YDL005C, strain med2, stronger effect = lower value 0.98 | locus YDL035C, strain GPR1, stronger effect = lower value 0.999 | locus YDL040C, strain nat1, stronger effect = lower value 0.993 | locus YDL074C, strain BRE1, stronger effect = lower value 1.02 | locus YDL101C, strain DUN1, stronger effect = lower value 1.02 | locus YDL134C, strain PPH21, stronger effect = lower value 0.995 | locus YDL185W, strain tfp1, stronger effect = lower value 1 | locus YDL192W, strain arf1, stronger effect = lower value 0.995 | locus YDR001C, strain nth1, stronger effect = lower value 0.994 | locus YDR069C, strain doa4, stronger effect = lower value 0.999 | locus YDR101C, strain arx1, stronger effect = lower value 1.01 | locus YDR137W, strain rgp1, stronger effect = lower value 0.938 | locus YDR150W, strain NUM1, stronger effect = lower value 1.02 and 1.01 | locus YDR159W, strain sac3, stronger effect = lower value 1.02 | locus YDR162C, strain NBP2, stronger effect = lower value 0.999 | locus YDR195W, strain ref2 0.961 | locus YDR297W, strain sur2, stronger effect = lower value 0.998 | locus YDR318W, strain mcm21, stronger effect = lower value 0.99 | locus YDR334W, strain swr1, stronger effect = lower value 0.95 | locus YDR335W, strain msn5, stronger effect = lower value 0.998 | locus YDR363W, strain ESC2, stronger effect = lower value 1.01 | locus YDR388W, stronger effect = lower value 1 | locus YDR392W, strain spt3, stronger effect = lower value 0.96 | locus YDR502C, strain sam2, stronger effect = lower value 1.03 | locus YEL003W, strain gim4, stronger effect = lower value 0.986 | locus YEL037C, strain rad23, stronger effect = lower value 0.991 | locus YEL061C, strain CIN8 (second series), stronger effect = lower value 0.992 | locus YEL061C, strain CIN8, stronger effect = lower value 1.01 | locus YER002W, strain NOP16, stronger effect = lower value 1.01 | locus YER015W, strain faa2, stronger effect = lower value 0.997 | locus YER016W, strain bim1, stronger effect = lower value 1.01 | locus YER110C, stronger effect = lower value 0.993 | locus YER111C, strain swi4, stronger effect = lower value 1.01 | locus YER155C, strain BEM2 (second series), stronger effect = lower value 1 | locus YER155C, strain BEM2, stronger effect = lower value 1.01 | locus YER167W, strain BCK2, stronger effect = lower value 1 | locus YFR010W, strain ubp6, stronger effect = lower value 0.986 | locus YGL078C, strain dbp3, stronger effect = lower value 0.999 | locus YGL086W, strain mad1, stronger effect = lower value 1 | locus YGL167C, strain pmr1, stronger effect = lower value 1 | locus YGL173C, strain kem1, stronger effect = lower value 0.986 | locus YGL227W, strain vid30, stronger effect = lower value 0.998 | locus YGL240W, strain doc1, stronger effect = lower value 1.02 | locus YGL248W, strain PDE1, stronger effect = lower value 1.01 | locus YGL253W, strain hxk2, stronger effect = lower value 0.988 | locus YGR135W, strain pre9, stronger effect = lower value 0.994 | locus YGR229C, strain SMI1, stronger effect = lower value 1.03 | locus YGR252W, strain gcn5, stronger effect = lower value 0.958 | locus YHR013C, strain ard1, stronger effect = lower value 1.04 | locus YHR027C, strain rpn1, stronger effect = lower value 0.987 | locus YHR030C, strain SLT2, stronger effect = lower value 1.01 and 0.958 | locus YHR079C, strain IRE1 (second series), stronger effect = lower value 0.994 | locus YHR079C, strain IRE1, stronger effect = lower value 0.967 | locus YHR094C, strain hxt1, stronger effect = lower value 0.988 | locus YHR129C, strain ARP1, stronger effect = lower value 1.01 | locus YHR142W, strain chs7, stronger effect = lower value 0.965 | locus YHR200W, strain rpn10, stronger effect = lower value 0.991 | locus YIL066C, strain RNR3, stronger effect = lower value 1.02 | locus YIL073C, strain SPO22, stronger effect = lower value 0.972 | locus YIL125W, strain kgd1, stronger effect = lower value 1 | locus YIR030C, strain dcg1, stronger effect = lower value 0.993 | locus YJL092W, strain hpr5, stronger effect = lower value 0.984 | locus YJL095W, strain BCK1 (second series), stronger effect = lower value 0.996 | locus YJL095W, strain BCK1, stronger effect = lower value 1.05 and 0.981 | locus YJL115W, strain asf1, stronger effect = lower value 0.965 | locus YJL129C, strain trk1, stronger effect = lower value 0.991 | locus YJL134W, strain LCB3, stronger effect = lower value 1 | locus YJL154C, strain vps35, stronger effect = lower value 0.979 | locus YJL164C, strain tpk1, stronger effect = lower value 0.994 | locus YJL166W, strain qcr8, stronger effect = lower value 1.01 | locus YJL168C, strain set2, stronger effect = lower value 0.996 | locus YJL187C, strain SWE1 (second series), stronger effect = lower value 1.02 | locus YJL187C, strain SWE1, stronger effect = lower value 1 | locus YJR043C, strain POL32, stronger effect = lower value 1 | locus YJR066W, strain TOR1, stronger effect = lower value 0.888
